Reference: PubChem BioAssay (Tox21)
Where “and” joins values, the source holds several entries; their conditions need not be identical. Equal entries are not always repeated. Inconclusive results are not listed. Calls of active or inactive are those of the source. Unless noted, calls follow the shape of the full dose curve.

What was measured:
[1] = Nuclear factor erythroid 2-related factor 2/antioxidant responsive element (Nrf2/ARE) small molecule agonists: qHTS cell viability counter screen in human keratinocytes (AID 1919968; active = well fitted curve in the direction sought with a large enough effect in the repeat runs; an effect the other way counts as inactive or inconclusive; also: nearly all actives have a fitted effect of over 55% in size; also: potency is read from the fitted curve at half-maximal effect)
Summary of the method: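 Cytotoxicity was multiplexed with the Nrf2/ARE luciferase assay in the same wells. Stably transfected HaCaT keratinocytes were treated with test compounds for 23 h at 37 C. Cell viability was then measured by CellTiter-Fluor fluorescence.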

[2] = Nuclear factor erythroid 2-related factor 2/antioxidant responsive element (Nrf2/ARE) small molecule agonists: luciferase reporter gene qHTS assay in human keratinocytes (AID 1919969); also: nearly all actives have a fitted effect of over 35% in size; also: potency is read from the fitted curve at half-maximal effect
[3] = target: Gonadotropin-releasing hormone receptor (Homo sapiens) (UniProt P30968); experiment: Human gonadotropin-releasing hormone receptor (GnRHR) small molecule agonists, calcium flux assay in GnRHR-HEK293 cells (AID 1920063); also: nearly all actives have a fitted effect of over 35% in size
Summary of the method: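 Agonist activity was measured as intracellular calcium flux in HEK293 cells engineered to stably express human GnRHR. After dye loading for 1 hour at 37 C, compounds in DMSO were added and fluorescence was followed for 3 minutes.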

[4] = target: KiSS-1 receptor (Homo sapiens) (UniProt Q969F8); experiment: Human kisspeptin (KISS1R) small molecule agonists, calcium flux assay in KISS1R-HEK293 cells (AID 1920064; active = well fitted curve in the direction sought with a large enough effect in the repeat runs; an effect the other way counts as inactive or inconclusive)
Summary of the method: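 Agonist activity is monitored as intracellular calcium rise in engineered HEK293 cells carrying human KISS1R. Cells are dye-loaded for 1 h at 37 C before compound addition, and fluorescence is recorded for 3 min.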

[5] = G protein-coupled receptor (GPCR) small molecule agonists, calcium flux assay: HEK293 wild type cell line counter screen (AID 1920065)
Summary of the method: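 Seed cells, incubate 18 h (37 C, 5% CO2); add calcium dye, 1 h at 37 C; pin-transfer compounds, ATP control or DMSO; read fluorescence 480/540 nm each second for 3 min.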

[6] = p53 small molecule agonists, cell-based qHTS assay with human liver microsomes (AID 1963577)
Summary of the method: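 Fluorescence of the beta-lactamase reporter in p53RE-bla cells, detected with LiveBLAzer substrate (2 h, room temperature, dark), served as the read-out after 16 h compound exposure at 37 C with human liver microsomes and NADPH, each 0.5 mg/mL final.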

[7] = p53 small molecule agonists, cell-based qHTS assay with rat liver microsomes (AID 1963578)
Summary of the method: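 Cells carrying a p53 response element–beta-lactamase reporter were plated and rested 5 h, then dosed with compound in DMSO plus rat liver microsomes and NADPH, each at 0.5 mg/mL final. After 16 h at 37 C, LiveBLAzer substrate was added for 2 h.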

[8] = p53 small molecule agonists, cell-based qHTS assay with human liver microsomes: qHTS cell viability counter screen (AID 1963579); also: nearly all actives have a fitted effect of over 45% in size
Summary of the method: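 Cytotoxicity counter screen: p53RE-bla, 4,000 cells/well; 5 h settle, 37 C/5% CO2; cpd + HLM 0.5 mg/mL + NADPH 0.5 mg/mL (final); 16 h, 37 C; CellTiter-Glo, 30 min RT, luminescence.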

[9] = p53 small molecule agonists, cell-based qHTS assay with rat liver microsomes: qHTS cell viability counter screen (AID 1963580); also: nearly all actives have a fitted effect of over 45% in size; also: potency is read from the fitted curve at half-maximal effect
Summary of the method: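 After the beta-lactamase ratio was read, CellTiter-Glo was added to the same wells and luminescence measured at 30 min; cells had been treated 16 h at 37 C with compounds, rat liver microsomes and NADPH (0.5 mg/mL final each).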

[10] = p53 small molecule agonists, cell-based qHTS assay: qHTS cell viability counter screen (AID 1963581); also: nearly all actives have a fitted effect of over 45% in size
Summary of the method: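 Viability was counter-screened in parallel with the p53 agonist reporter by measuring intracellular ATP luminescence in the same HCT-116 p53RE-bla wells after 16 h compound treatment at 37 C.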

[11] = p53 small molecule agonists, cell-based qHTS assay (AID 1963582; active = well fitted activation curve with a large enough effect in the signal ratio in the repeat runs, not every such curve was filed as active; the % refers to the signal ratio)
Summary of the method: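 Cells carrying a p53-responsive bla reporter are treated with test compounds for 16 h at 37 C; beta-lactamase activity is then detected with LiveBLAzer B/G FRET substrate after 2 h at room temperature.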

[12] = target: 5-hydroxytryptamine receptor 2A (Homo sapiens) (UniProt P28223); experiment: 5-hydroxytryptamine receptor 2A (HTR2A) small molecule antagonists, cell-based qHTS assay (AID 1963586); also: nearly all actives have a fitted effect of over 45% in size; also: potency is read from the fitted curve at half-maximal effect
Summary of the method: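 CHO cells stably expressing human HTR2A were plated for 18 h at 37 C, then loaded with calcium dye for 1 h. Compounds were preincubated 5 min at room temperature before DOI (4 nM solution) was added. Kinetic fluorescence was read for 3 min.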

[13] = target: Muscarinic acetylcholine receptor M1 (Homo sapiens) (UniProt P11229); experiment: Cholinergic receptor muscarinic 1 (CHRM1) small molecule antagonists, cell-based qHTS assay (AID 1963588); also: nearly all actives have a fitted effect of over 40% in size
Summary of the method: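 Compounds were tested at 15 concentrations in three independent runs. Dye-loaded CHRM1-CHO cells were exposed 5 min at room temperature before stimulation by acetylcholine added at 50nM. Intracellular calcium was read kinetically on FDSS for 3 min.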

[14] = target: Muscarinic acetylcholine receptor M1 (Homo sapiens) (UniProt P11229); experiment: Cholinergic receptor muscarinic 1 (CHRM1) small molecule agonists, cell-based qHTS assay (AID 1963589); also: nearly all actives have a fitted effect of over 35% in size
Summary of the method: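 Cells were plated and incubated 18 h at 37 C/5% CO2, loaded with calcium dye for 1 h at 37 C, then treated with compounds in DMSO. Fluorescence was recorded kinetically at 1 sec intervals.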

[15] = cAMP Responsive Elements (CRE) small molecule agonists, cell-based qHTS assay (AID 1963590)
Summary of the method: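 Cells carrying a CRE-driven beta-lactamase reporter (HEK 293T) are seeded, incubated overnight (18 h), and treated with test compounds for 3 h at 37 C; reporter activity is then detected with a FRET substrate after 2 h at room temperature.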

[16] = cAMP Responsive Elements (CRE) small molecule antagonists, cell-based qHTS assay (AID 1963591; active = well fitted inhibition curve with a large enough effect in the signal ratio in the repeat runs, not every such curve was filed as active; the % refers to the signal ratio; also: potency is read from the fitted curve at half-maximal effect)
Summary of the method: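 Cells (CRE-bla HEK 293T, DMEM with 10% dialyzed FBS and 25 mM HEPES) are seeded and incubated 18 h. Compounds are added with NKH477 agonist at 0.25 uM final for 3 h, then FRET substrate for 2 h.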

[17] = target: Beta-2 adrenergic receptor (Homo sapiens) (UniProt P07550); experiment: Adrenergic beta2 receptor (ADRB2) small molecule antagonists, cell-based qHTS assay (AID 1963592); also: series mostly up to about 92 µM; nearly all actives have a fitted effect of over 50% in size
Summary of the method: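 Assay format: CHO-ADRB2 cells, 18-20hr seeding at 37C/5% CO2, then compound plus 1nM isoproterenol agonist mix for 0.5hr RT. Homogeneous time-resolved fluorescence cAMP detection after 1hr, expressed as 665/615 nm ratio.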

[18] = target: D(2) dopamine receptor (Homo sapiens) (UniProt P14416); experiment: Dopamine D2 receptor (DRD2) small molecule agonists, cell-based qHTS assay (AID 1963594); also: nearly all actives have a fitted effect of over 35% in size
Summary of the method: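 HEK293 cells stably expressing human DRD2, pre-treated with PDE inhibitor Ro20-1724 (0.1 mM final) and compound 10 min at room temperature, then stimulated with NKH477 (200nM […]) for 30 min. cAMP read by HTRF (665/620 nm).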

[19] = target: D(2) dopamine receptor (Homo sapiens) (UniProt P14416); experiment: Dopamine D2 receptor (DRD2) small molecule antagonists, cell-based qHTS assay (AID 1963595; active = well fitted inhibition curve with a large enough effect in the signal ratio in the repeat runs, with a control signal flat; the % refers to the signal ratio)
Summary of the method: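 HEK293 cells stably expressing DRD2 were preincubated with 0.1 mM Ro20-1724, then with compound for 10 min at room temperature. Cells were stimulated with 200 nM NKH477 plus 12 nM quinpirole for 30 min, and cAMP was read by HTRF.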

[20] = target: 5-hydroxytryptamine receptor 2A (Homo sapiens) (UniProt P28223); experiment: 5-hydroxytryptamine receptor 2A (HTR2A) small molecule agonists, cell-based qHTS assay (AID 1963587); also: nearly all actives have a fitted effect of over 30% in size
Summary of the method: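 CHO cells stably expressing human HTR2A, plated 18 h, loaded with calcium dye 1 h at 37 C. Agonist mode: compounds added and intracellular calcium fluorescence recorded kinetically for 2 min at 1 sec intervals.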

Measured: Potency

Chain of 5-hydroxytryptamine receptor 2A (Homo sapiens) (P28223 whole entry, looked up): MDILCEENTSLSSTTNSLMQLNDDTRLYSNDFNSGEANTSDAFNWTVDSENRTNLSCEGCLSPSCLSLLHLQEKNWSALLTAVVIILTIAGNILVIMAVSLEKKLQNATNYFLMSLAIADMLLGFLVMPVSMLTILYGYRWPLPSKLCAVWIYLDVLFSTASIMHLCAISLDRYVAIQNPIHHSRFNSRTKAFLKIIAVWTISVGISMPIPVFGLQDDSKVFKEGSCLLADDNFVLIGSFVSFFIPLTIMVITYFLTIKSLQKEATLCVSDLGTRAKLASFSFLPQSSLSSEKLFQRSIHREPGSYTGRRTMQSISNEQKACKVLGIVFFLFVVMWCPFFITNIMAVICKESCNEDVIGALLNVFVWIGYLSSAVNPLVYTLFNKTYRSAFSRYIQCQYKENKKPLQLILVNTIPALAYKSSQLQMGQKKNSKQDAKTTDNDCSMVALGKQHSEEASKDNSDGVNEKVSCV
Chain of Muscarinic acetylcholine receptor M1 (Homo sapiens) (P11229 whole entry, looked up): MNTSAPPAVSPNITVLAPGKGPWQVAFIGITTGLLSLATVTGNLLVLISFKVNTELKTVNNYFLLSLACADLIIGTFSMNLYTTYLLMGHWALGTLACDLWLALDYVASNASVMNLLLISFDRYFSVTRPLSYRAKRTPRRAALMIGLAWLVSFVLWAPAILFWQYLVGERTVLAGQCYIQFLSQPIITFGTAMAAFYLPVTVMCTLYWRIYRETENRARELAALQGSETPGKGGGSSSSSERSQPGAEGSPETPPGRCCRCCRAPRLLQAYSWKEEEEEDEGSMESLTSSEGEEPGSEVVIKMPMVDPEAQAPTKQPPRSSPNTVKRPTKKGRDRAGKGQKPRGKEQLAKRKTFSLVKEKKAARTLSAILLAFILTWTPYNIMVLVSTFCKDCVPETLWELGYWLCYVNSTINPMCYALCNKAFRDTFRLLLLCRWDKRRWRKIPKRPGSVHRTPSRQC
Chain of Beta-2 adrenergic receptor (Homo sapiens) (P07550 whole entry, looked up): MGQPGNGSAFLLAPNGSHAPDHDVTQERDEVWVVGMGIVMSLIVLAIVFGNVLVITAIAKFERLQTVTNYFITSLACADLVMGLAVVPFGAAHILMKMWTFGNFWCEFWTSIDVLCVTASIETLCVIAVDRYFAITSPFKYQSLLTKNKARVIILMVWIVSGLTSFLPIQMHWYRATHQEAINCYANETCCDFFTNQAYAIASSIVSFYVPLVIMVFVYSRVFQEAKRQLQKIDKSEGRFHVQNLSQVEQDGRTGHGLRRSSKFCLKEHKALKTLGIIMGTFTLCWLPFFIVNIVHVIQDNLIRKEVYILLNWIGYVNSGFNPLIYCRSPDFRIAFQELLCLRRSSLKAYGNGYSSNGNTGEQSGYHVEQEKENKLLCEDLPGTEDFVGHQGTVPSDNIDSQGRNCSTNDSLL
Chain of D(2) dopamine receptor (Homo sapiens) (P14416 whole entry, looked up): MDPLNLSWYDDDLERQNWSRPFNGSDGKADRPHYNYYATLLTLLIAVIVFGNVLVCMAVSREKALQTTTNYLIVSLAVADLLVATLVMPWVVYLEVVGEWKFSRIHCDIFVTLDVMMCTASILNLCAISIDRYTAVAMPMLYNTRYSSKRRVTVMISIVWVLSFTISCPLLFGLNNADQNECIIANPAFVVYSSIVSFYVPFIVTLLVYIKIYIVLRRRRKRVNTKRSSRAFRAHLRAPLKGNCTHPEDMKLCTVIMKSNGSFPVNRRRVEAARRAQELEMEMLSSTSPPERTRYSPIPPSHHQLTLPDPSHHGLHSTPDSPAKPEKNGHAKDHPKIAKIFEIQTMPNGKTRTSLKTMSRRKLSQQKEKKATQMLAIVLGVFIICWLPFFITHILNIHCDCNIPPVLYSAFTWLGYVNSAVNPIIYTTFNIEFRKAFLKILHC
Chain of KiSS-1 receptor (Homo sapiens) (Q969F8 whole entry, looked up): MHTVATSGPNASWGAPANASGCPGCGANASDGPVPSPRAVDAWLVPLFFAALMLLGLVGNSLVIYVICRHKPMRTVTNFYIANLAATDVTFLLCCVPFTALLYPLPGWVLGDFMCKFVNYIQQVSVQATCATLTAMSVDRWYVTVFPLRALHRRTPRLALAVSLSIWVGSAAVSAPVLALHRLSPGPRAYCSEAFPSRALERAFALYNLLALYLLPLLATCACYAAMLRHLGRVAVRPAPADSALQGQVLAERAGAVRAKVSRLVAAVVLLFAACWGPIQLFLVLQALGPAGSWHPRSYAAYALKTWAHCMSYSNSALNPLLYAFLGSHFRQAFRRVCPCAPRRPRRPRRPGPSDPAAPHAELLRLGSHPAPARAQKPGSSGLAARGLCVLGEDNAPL
Chain of Gonadotropin-releasing hormone receptor (Homo sapiens) (P30968 whole entry, looked up): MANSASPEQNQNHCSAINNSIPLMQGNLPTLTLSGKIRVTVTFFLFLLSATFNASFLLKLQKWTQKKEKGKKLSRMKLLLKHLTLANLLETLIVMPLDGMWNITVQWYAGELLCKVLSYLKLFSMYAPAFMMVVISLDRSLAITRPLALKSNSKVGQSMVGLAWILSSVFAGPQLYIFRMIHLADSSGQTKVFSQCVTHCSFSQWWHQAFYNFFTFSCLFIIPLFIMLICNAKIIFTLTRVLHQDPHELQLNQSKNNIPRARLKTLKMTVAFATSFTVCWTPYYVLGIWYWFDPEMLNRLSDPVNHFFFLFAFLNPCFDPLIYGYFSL

O=C(O)CNC(=O)c1ccc(CO)o1
not listed: [20]
inactive: all other assays above

C1COCCO1
not listed: [13]
inactive: all other assays above

CCOC(=O)c1c(C)n(C)c2ccc(O)cc12
not listed: [16] | [18] | [20]
inactive: all other assays above

Cc1ccc2ccccc2c1[N+](=O)[O-]
not listed: [13] | [15]
inactive: all other assays above

NCc1ccccc1Sc1ccccc1CO
not listed: [20]
inactive: all other assays above

OC[C@H]1O[C@@H](O[C@H]2[C@H](O)[C@@H](O)[C@H](O)O[C@@H]2CO)[C@H](O)[C@@H](O)[C@H]1O
not listed: [20]
inactive: all other assays above

CC(C)(C)c1ccc(O)c(C(C)(C)C)c1
active: [1] 27.2 µM and 43.3 µM | [2] 9.65 µM and 61.1 µM | [9] 45.8 µM | [12] 23.7 µM
not listed: [13] | [15] | [16] | [19] | [20]
inactive: all other assays above

Cc1cncc(C)c1
not listed: [20]
inactive: all other assays above

c1ccsc1
not listed: [14] | [16] | [20]
inactive: all other assays above

CCOC(=O)c1ccc(C)cc1
not listed: [13] | [14] | [18] | [19]
inactive: all other assays above

CC(C)(C)C(=O)OCOC(=O)C1N2C(=O)CC2S(=O)(=O)C1(C)C (stereo unspecified)
active: [16] 0.0119 µM
not listed: [13] | [14] | [18] | [19]
inactive: all other assays above

CC(C)(CO)[C@@H](O)C(=O)NCCC(=O)O
not listed: [14] | [19] | [20]
inactive: all other assays above

Nc1nnnn1-c1ccccc1
not listed: [13] | [15] | [18]
inactive: all other assays above

CCOC(=O)c1cccc(N)c1
not listed: [16] | [18] | [20]
inactive: all other assays above

CC1=CCC(O)(C(C)C)CC1 (stereo unspecified)
not listed: [20]
inactive: all other assays above

C=C1CC/C=C(\C)CC[C@@H]2[C@@H]1CC2(C)C
not listed: [13] | [18]
inactive: all other assays above

CCCCCCCCCCCCCCCCCCOCC(O)CO (stereo unspecified)
not listed: [14] | [16] | [19] | [20]
inactive: all other assays above

CCCCCCCCc1ccc(Nc2ccc(CCCCCCCC)cc2)cc1
not listed: [20]
inactive: all other assays above

c1ccc2ncccc2c1
not listed: [13]
inactive: all other assays above

Oc1c(Cl)ccc(Cl)c1Cl
not listed: [13]
inactive: all other assays above

C1CCSC1
not listed: [12]
inactive: all other assays above

CCO[Si](C)(OCC)OCC
not listed: [12] | [13] | [18]
inactive: all other assays above

CC(C)=CCCC(C)CC=O (stereo unspecified)
not listed: [12] | [13] | [14] | [20]
inactive: all other assays above

C=C(C)C(=O)OCCNC(C)(C)C
not listed: [12]
inactive: all other assays above

CCOC(=O)[C@H](CCc1ccccc1)N[C@@H](C)C(=O)N1Cc2ccccc2C[C@H]1C(=O)O
not listed: [12] | [13] | [14] | [20]
inactive: all other assays above

CC(=O)NC(Cc1ccccc1)C(=O)O (stereo unspecified)
not listed: [12]
inactive: all other assays above

COC(=O)c1cc(Cl)ccc1NS(=O)(=O)C(F)(F)F
not listed: [12] | [13]
inactive: all other assays above

COC(=O)Nc1ccc(Cl)c(Cl)c1
not listed: [11]
inactive: all other assays above

CCOC(=S)SSC(=S)OCC
active: [2] 68.6 µM
not listed: [12] | [14]
inactive: all other assays above
